Screens from PubChem BioAssay.
LYPLA2 inh = LYPLA2 inhibitors, primary screen, counter-screen for PME1 inhibitor project, biochemical, fluorescence polarization, FP-Rh probe ABPP; Acyl-protein thioesterase 2 (Homo sapiens), O95372; recombinant LYPLA2; inhibition, % at 5.9 µM; 320,000 compounds, 0.38% hits; AID 2177, 2009;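 active means inhibition above the screen-wide mean plus 3 SD, limit set per campaign, cut at about 26% in these data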
Target sequence (O95372 whole entry, looked up): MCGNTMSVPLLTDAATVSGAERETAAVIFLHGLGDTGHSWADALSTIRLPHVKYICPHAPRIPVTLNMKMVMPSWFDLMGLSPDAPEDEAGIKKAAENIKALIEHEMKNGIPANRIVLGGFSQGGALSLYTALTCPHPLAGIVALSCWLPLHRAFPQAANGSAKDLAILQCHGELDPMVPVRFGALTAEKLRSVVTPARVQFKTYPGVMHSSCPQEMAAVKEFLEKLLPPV
p97 inhibitor = inhibitors of human p97 ATPase, primary screen, biochemical | Transitional endoplasmic reticulum ATPase (Homo sapiens), P55072 | recombinant p97 ATPase, Kinase-Glo ATP luminescence, 3 h | inhibition, % at 8 µM | 220,000 compounds, 0.42% hits | AID 1481, 2009; in the data active means inhibition above about 15%
DTT redox prof = compounds producing H2O2 with reducing agent – biochemical, NIH compound library profiling, artefact control for MLSCN library redox annotation, primary screen; DTT-dependent redox cycling H2O2, phenol red/HRP absorbance; 100% = 100 µM peroxide control, 0% = buffer; activation, % at 10 µM; 200,000 compounds, 0.03% hits; AID 878, 2007;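 active means activation of at least 50% relative to the plate's high and low controls in the primary single-dose screen; inactive means activation below 50%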;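 further: compound incubated with DTT at 0.8 mM final as the reducing agent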
LYPLA1 inh = LYPLA1 inhibitors, primary screen, counter-screen for PME1 inhibitor project, biochemical, fluorescence polarization, FP-Rh probe ABPP; Acyl-protein thioesterase 1 (Homo sapiens), O75608; inhibition, % at 5.9 µM; recombinant LYPLA1; 320,000 compounds, 0.16% hits; AID 2174, 2009;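 active means inhibition above the mean of all tested compounds plus 3 SD, set per campaign, cut at about 14% in these data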;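 further: inhibitors block serine hydrolase probe labeling of LYPLA1 so polarization falls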
Target sequence (O75608 whole entry, looked up): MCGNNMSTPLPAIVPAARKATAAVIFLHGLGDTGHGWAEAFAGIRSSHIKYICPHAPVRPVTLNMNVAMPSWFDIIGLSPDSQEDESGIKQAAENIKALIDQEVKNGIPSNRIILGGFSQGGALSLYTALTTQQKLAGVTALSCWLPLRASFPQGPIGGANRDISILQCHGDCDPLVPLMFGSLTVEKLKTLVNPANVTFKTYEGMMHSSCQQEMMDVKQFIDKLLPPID
p97 inh conf = p97 ATPase inhibitors, retest, confirmation, biochemical; inhibition, % at 8 µM; AID 1517, 2009; shares compounds with p97 inhibitor; 760 compounds, 44% hits; recombinant p97 ATPase, Kinase-Glo ATP luminescence;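 active means percent inhibition of p97 ATPase above a set limit, the primary screen's mean plus 3 SD, cut at about 15% in these data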
Each line names hits and unclear results; the compound was inactive in the other large screens (follow-up assays come after a bar, where shown). Only some compounds are listed: those with a hit (about 0.74% of all), similar ones and a draw of the others.

CSC1=C(C#N)C(=O)NC(c2ccc(Cl)cc2)S1 (centres undefined)	p97 inhibitor 18 (no result: DTT redox prof) | p97 inh conf 31
Cc1nn(C)cc1S(=O)(=O)N1CCN(Cc2cccc(Cl)c2)CC1	none
Cc1cc(/C=C(/C#N)c2nc3ccccc3[nH]2)c(C)n1-c1cc(C(=O)O)cc(C(=O)O)c1	p97 inhibitor 17 (no result: LYPLA2 inh, LYPLA1 inh) | p97 inh conf inactive
COc1ccc2c(c1)O[C@@H](c1cccc(C(F)(F)F)c1)[C@H](O)C2=O	none
CSc1cccc(NC(=O)C2CCCN(S(=O)(=O)c3cnc[nH]3)C2)c1 (centres undefined)	p97 inhibitor 17.0 (no result: LYPLA2 inh, LYPLA1 inh)
O=C(COc1ccccc1[N+](=O)[O-])N/N=C/c1ccc(O)c([N+](=O)[O-])c1	none
O=C(CC1Sc2ncnn2C1=O)Nc1ccccc1 (centres undefined)	p97 inhibitor 16 | p97 inh conf inactive
Cc1cc(N/N=C/c2ccc(O)cc2O)nc(N2CCOCC2)n1	p97 inhibitor 15 (no result: DTT redox prof) | p97 inh conf 17
CCN(CC)Cc1c(C(=O)N/N=C/c2c(Cl)cccc2Cl)nnn1-c1nonc1N	none (no result: p97 inhibitor, DTT redox prof)
COc1ccc(S(=O)(=O)N(C)CC(=O)Nc2cccc(C(C)=O)c2)cc1Cl	none
O=C(NCCn1ccc2ccccc21)c1cccc([N+](=O)[O-])c1	none
CC1=NN(c2ccc(F)cc2)C(=O)C1C(c1cccc(O)c1)c1c(C)[nH]n(-c2ccc(F)cc2)c1=O (centres undefined)	p97 inhibitor 33.2
Cc1ccc(CN2CCNC(=O)C2CC(=O)NCc2cc(C)n(C)n2)cc1 (centres undefined)	none (no result: p97 inhibitor, DTT redox prof)
NC(=O)c1sc2nc(-c3ccco3)ccc2c1N	p97 inhibitor 24 | p97 inh conf inactive
O=C(COc1ccccc1C(=O)N/N=C\c1ccc(O)c(O)c1)N/N=C/c1ccc(O)c(O)c1	p97 inhibitor 18.7
N#Cc1c(C(F)(F)F)cc(Cc2ccccc2)nc1SCC(=O)NCC(=O)O	none (no result: p97 inhibitor, DTT redox prof)
Cc1cc(=O)n2nc(N3CCC(C(=O)N4CCN(c5ccccc5)CC4)CC3)sc2n1	none (no result: p97 inhibitor, DTT redox prof)
O=C(Nc1cccc(NC(=O)c2cccs2)c1)c1ccc([N+](=O)[O-])o1	p97 inhibitor 18 (no result: DTT redox prof) | p97 inh conf 25
Cc1nc([N+](=O)[O-])cn1CC(=O)c1ccccc1	none (no result: DTT redox prof)
CCCn1c(=O)c(C(=O)OCC)c(O)c2cc(Br)ccc21	none
CCOC(=O)c1cc(=O)n2nc(-c3ccccc3F)nc2s1	p97 inhibitor 15.9
CCCCC1=CC2=CC(=O)C(C)(OC(=O)c3cnc4ccccc4n3)C(=O)C2=CO1 (centres undefined)	LYPLA1 inh 23.1 (no result: p97 inhibitor, DTT redox prof)
O=[N+]([O-])c1ccccc1NC(=S)N/N=C/c1ccc(O)c(O)c1	p97 inhibitor 19 | p97 inh conf 22
COC(=O)c1ccc(Oc2coc3cc(OCc4ccc([N+](=O)[O-])cc4)ccc3c2=O)cc1	none
COC(=O)[C@@]12CCCCN1[C@H](c1ccc(-c3ccc(F)cc3)c(OC)c1)[C@@H]1C(=O)N(C)C(=O)[C@@H]12	none (no result: p97 inhibitor, DTT redox prof)
Nc1ccc(N2CCN(CCCCN3C(=O)C4CCCN4C3=O)CC2)cc1 (centres undefined)	LYPLA2 inh 28.9
CC(=O)Oc1ccc2c(C)cc(=O)oc2c1	none
O=C(CN1C(=O)C2C3c4ccccc4C(c4ccccc43)C2C1=O)Nc1cccc(C(=O)O)c1 (centres undefined)	none
O=c1cc(CCl)[nH]c2nc3ccccc3n12	p97 inhibitor 38 (no result: DTT redox prof) | p97 inh conf 38
COc1ccc(-n2[nH]c(C)cc2=O)cc1	p97 inhibitor 27.6
COc1ccc(-c2cc(C(F)(F)F)n3nc(C(=O)Nc4c(C)n(C)n(-c5ccccc5)c4=O)cc3n2)cc1	p97 inhibitor 16.7 (no result: LYPLA2 inh, LYPLA1 inh)
COc1ccc(NC(=O)C(Cl)=C(Cl)Cl)cn1	p97 inhibitor 28 (no result: LYPLA2 inh, LYPLA1 inh) | p97 inh conf 35
COc1ccc(N2CC(C(=O)NCc3nnnn3-c3ccc(C)c(C)c3)CC2=O)cc1 (centres undefined)	none (no result: p97 inhibitor, DTT redox prof)
O=C1CN(C(=O)c2cccc(F)c2)C(c2ccc(F)cc2)c2cc(F)ccc2N1 (centres undefined)	none (no result: p97 inhibitor, DTT redox prof)
Cc1ccc2cccc(NC3OC(=O)c4ccccc43)c2n1 (centres undefined)	none
COc1ccc(NC(=O)CN2C(=O)CSc3ncccc32)cc1	none (no result: p97 inhibitor, DTT redox prof)
